Screening data deposited in PubChem BioAssay by National Center for Advancing Translational Sciences (NCATS).
In the library only some 2.3% were active in any assay of this set; here they are far more common.
Giardia kill: Small Molecules that selectively kill Giardia lamblia: qHTS; Giardia lamblia trophozoite viability; activity change, % at 7.66 µM, hits read low; 0.15% of 340,000 active; AID 540267, 2011; in the data active means activity change below about -80%; inconclusive means between about -30% and that limit;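 further: parasites exposed to compound for two days anaerobically before the ATP read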
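Giardia trophozoites, 100 cells per well, were exposed to compounds for 48 hrs at 37 deg C under anaerobic conditions; viability was then read as ATP content by bioluminescence after 15-30 min at room temperature.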
Nrf2 inh: Nrf2 qHTS screen for inhibitors; A549 ARE-Fluc reporter, luciferase luminescence, 18-24 h; Potency, µM (series often up to 46 µM), usual class: inhibitors; 2.1% of 360,000 active; AID 504444, 2011; further: nearly all actives have a fitted effect of over 60% in size
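Reporter: ARE-Fluc in A549. Exposure: 18-24 h, 37 °C, 5% CO2, 5% FBS OPTI-MEM. Readouts: fluorescent cytotoxicity (CellTiter-Fluor), then luminescent Nrf2 signal after BugLite.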
Nrf2 ARE act: qHTS of Nrf2 Activators; AREc32 ARE-luciferase reporter (MCF7-derived line), luminescence, 24 h; Potency, µM (highest dose often 46.1 µM), most hits filed as activators; 0.31% of 410,000 active; further: nearly all actives have a fitted effect of over 65% in size
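AREc32_Fluc, 1000 cells/well, OPTI-MEM + 5% FBS, o/n 37 deg C 5% CO2; 23 nL cpd by pin tool, 24 hr; Steady-Glo 30 min RT, luminescence.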
mIDH1 inhibitor: qHTS for Inhibitors of mutant isocitrate dehydrogenase 1 (IDH1): qHTS; Isocitrate dehydrogenase [NADP] cytoplasmic (Homo sapiens), O75874; IDH1-R132H enzyme, NADPH consumption, diaphorase/resazurin fluorescence; Potency, µM (highest dose often 76.6 µM), most hits filed as inhibitors; 0.093% of 390,000 active; AID 602179, 2012; further: nearly all actives have a fitted effect of over 65% in size
Target sequence (O75874 whole entry R132H, stated change not applied): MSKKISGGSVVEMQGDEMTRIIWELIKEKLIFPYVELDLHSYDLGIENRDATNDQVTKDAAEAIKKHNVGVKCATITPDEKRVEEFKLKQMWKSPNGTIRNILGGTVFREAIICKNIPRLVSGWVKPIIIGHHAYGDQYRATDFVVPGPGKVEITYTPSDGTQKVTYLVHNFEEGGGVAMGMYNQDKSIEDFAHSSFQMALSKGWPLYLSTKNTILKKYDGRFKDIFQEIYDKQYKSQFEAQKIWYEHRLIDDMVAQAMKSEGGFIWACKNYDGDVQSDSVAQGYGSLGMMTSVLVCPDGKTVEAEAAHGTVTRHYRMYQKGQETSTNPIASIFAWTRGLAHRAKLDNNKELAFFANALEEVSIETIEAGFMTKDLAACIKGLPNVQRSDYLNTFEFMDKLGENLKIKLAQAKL
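IDH1-R132H (0.5 ug/mL dispensed) in pH 7.5 Tris buffer was preincubated 30 min with compound, then given a substrate mix of 0.016 mM NADPH and 2 mM alpha-KG for 80 min at room temperature; remaining NADPH was read by diaphorase/resazurin fluorescence.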
Anesthetic bind: qHTS Assay for Identification of Novel General Anesthetics; apoferritin/1-aminoanthracene competitive binding, fluorescence; Potency, µM (doses to about 77.5 µM), most hits filed as inhibitors; 0.074% of 350,000 active; AID 485281, 2010; further: nearly all actives have a fitted effect of over 20% in size
Target sequence (P02791 2-175 limits assumed): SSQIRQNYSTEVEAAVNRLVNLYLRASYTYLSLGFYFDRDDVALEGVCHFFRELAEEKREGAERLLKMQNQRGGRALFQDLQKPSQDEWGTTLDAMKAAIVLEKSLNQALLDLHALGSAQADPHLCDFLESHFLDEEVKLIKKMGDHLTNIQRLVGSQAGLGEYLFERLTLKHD
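Read-out: endpoint 1-AMA fluorescence, excitation 380 nm and emission 535 nm, after compounds sit 10 min at room temperature with 10 uM horse-spleen apoferritin in 50% saturated 1-AMA/PBS. Values come from four-parameter Hill fits.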
A549 tox-1: Nrf2 qHTS screen for inhibitors: counterscreen for cytotoxicity; A549 ARE-Fluc cells, CellTiter-Fluor viability, 18-24 h; Potency, µM (series often up to 46 µM), most hits filed as inhibitors; 0.16% of 390,000 active
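A549 ARE_Fluc cells in 5% FBS OPTI-MEM were exposed to compounds in concentration-response for 18-24 h at 37 deg C. Viability was read by CellTiter-Fluor fluorescence (Ex 405/Em 525) after 30 min, before the luciferase read.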
FLuc enzyme inh: Nrf2 qHTS screen for inhibitors: Purified Fluc Biochemical Counterscreen for Hit Validation; shares compounds with Nrf2 inh; purified firefly luciferase, luminescence inhibition; Potency, µM (doses to about 57.5 µM), most hits filed as inhibitors; 4% of 1,400 active; AID 720522, 2013; further: nearly all actives have a fitted effect of over 65% in size
A549 tox-2: Nrf2 qHTS screen for inhibitors: A549 ARE-Fluc Cytotoxicity Counterscreen for Hit Validation; 2% of 1,400 active; Potency, µM (series often up to 46.1 µM), most hits filed as inhibitors; shares compounds with Nrf2 inh; A549 ARE-Fluc cells, cytotoxicity counterscreen;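 further: cells exposed to compounds for 18 to 24 hours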
Nrf2 ARE inh: Nrf2 qHTS screen for inhibitors: Nrf2 A549 ARE-Fluc Confirmation Assay for Hit Validation; A549 ARE-firefly luciferase reporter, luminescence; Potency, µM (titrated, usually from 46.1 µM), most hits filed as inhibitors; AID 720524, 2013; 74% of 1,400 active; shares compounds with Nrf2 inh; further: nearly all actives have a fitted effect of over 65% in size
Of the large screens only hits and unclear results are named; the others gave an inactive call (follow-up assays come after a bar, where shown). Unless noted, the call rests on the fitted dose curve; in most records, active means well fitted curve in the direction sought with a large enough effect; inconclusive means small, poorly fitted or top-dose-only effect, or another doubt; inactive means no such curve, though single readings can be large; an effect the other way counts as inactive or inconclusive.

CCCCCn1c(=O)c(C(=O)Nc2ccccn2)c(O)c2ccccc21	Nrf2 inh inconclusive
C[C@H]1CCCC=CC2C[C@H](O)C[C@@H]2[C@H](O)C=CC(=O)O1 (some centres not stated)	none (no result: Giardia kill, Nrf2 inh, Nrf2 ARE act, mIDH1 inhibitor, Anesthetic bind, A549 tox-1) | FLuc enzyme inh inactive | A549 tox-2 inconclusive | Nrf2 ARE inh 0.231µM
CC(C)(C)c1ccc(C(=O)Nc2ccc3nc(SCC(=O)N4CCCC4)sc3c2)cc1	Nrf2 inh 14.6µM, A549 tox-1 inconclusive (no result: Giardia kill)
C[C@@H]1Cc2c(Cl)cc(C(=O)N[C@H](Cc3ccccc3)C(=O)O)c(O)c2C(=O)O1	none (no result: Giardia kill, Nrf2 inh, Nrf2 ARE act, mIDH1 inhibitor, A549 tox-1)
O=S(=O)(c1ccc(Cl)cc1)c1cc(Cl)c(Cl)cc1Cl	none (no result: Giardia kill, Nrf2 inh, Nrf2 ARE act, mIDH1 inhibitor, A549 tox-1)
Cc1ccc(C(=O)Oc2cc(N)n(S(=O)(=O)c3ccc(F)cc3)n2)cc1	Nrf2 inh 1.84µM | FLuc enzyme inh inactive | A549 tox-2 inactive | Nrf2 ARE inh 1.64µM
Cc1cccc(C(=O)Nc2ccc(C(=O)OCc3cc(=O)n4nc(C5CC5)sc4n3)cc2)c1	none (no result: Giardia kill, Nrf2 inh)
CN(C)C(=O)Nc1ccc(-n2nc(C(C)(C)C)oc2=O)c(Cl)c1	none (no result: Giardia kill, Nrf2 inh, Nrf2 ARE act, mIDH1 inhibitor, A549 tox-1)
CN(CC(=O)N[C@H](CO)Cc1ccccc1)C(=O)[C@H](CCS(C)=O)NC(=O)[C@@H](N)Cc1ccc(O)cc1 (some centres not stated)	none (no result: Giardia kill, Nrf2 inh, Nrf2 ARE act, mIDH1 inhibitor, A549 tox-1)
Cc1cc(C)cc(NC(=O)Cn2cc(C(=O)c3cccs3)c3ccccc32)c1	Nrf2 inh 16.4µM (no result: Giardia kill)
Cc1ccc(-c2cc(-c3ccc(C)cc3)[n+](C)o2)cc1	Nrf2 inh 5.17µM, A549 tox-1 inconclusive | FLuc enzyme inh inactive | A549 tox-2 inactive | Nrf2 ARE inh 3.66µM
Cc1ccccc1C(=O)Nc1ccc2nc(SCC(=O)N(C)c3ccccc3)sc2c1	Nrf2 inh inconclusive (no result: Giardia kill)
CCOc1ccc(-c2c(C)n(-c3ccc(OCC)cc3)c3[n+]2CCCCC3)cc1	Nrf2 inh 2.59µM | FLuc enzyme inh inactive | A549 tox-2 inconclusive | Nrf2 ARE inh 1.16µM
COC(=O)[C@]12OC[C@]34C([C@@H](O)[C@@H]1O)[C@]1(C)CC(=O)C(O)=C(C)[C@@H]1C[C@H]3OC(=O)[C@H](O)[C@@H]24 (some centres not stated)	Nrf2 inh 1.3µM, A549 tox-1 inconclusive | FLuc enzyme inh inactive | A549 tox-2 inconclusive | Nrf2 ARE inh 1.46µM
Cc1ccccc1N1C(=O)NC(=O)/C(=C\c2cc(Br)c(N3CCOCC3)o2)C1=O	Nrf2 inh 16.4µM, A549 tox-1 23.1µM
CCCCCCn1c(=O)c(C(=O)Nc2cnccn2)c(O)c2ccccc21	Nrf2 inh 4.11µM, A549 tox-1 inconclusive | FLuc enzyme inh inactive | A549 tox-2 inconclusive | Nrf2 ARE inh 5.17µM
O=[N+]([O-])c1cc([As](=O)(O)c2ccc(O)c([N+](=O)[O-])c2)ccc1O	Giardia kill -83.4
CCOC(=O)c1ccc(N2C(=O)c3n[nH]c(-c4cccs4)c3C2c2ccc(OC)cc2OC)cc1 (configuration not stated)	Nrf2 inh inconclusive (no result: Giardia kill)
CCn1cc(C(=O)c2cccs2)c2ccccc21	none
CC(=O)N1CC[N+](C)(C)CC1	none (no result: Giardia kill, Nrf2 inh, Nrf2 ARE act, mIDH1 inhibitor, A549 tox-1)
